Where a name gives a salt, the structure may show the parent alone. ± gives the standard deviation of the averaged measurements.
System: E. coli TESEC Mtb DapB
Assay: growth (OD600 after 10 h); higher = more growth (less inhibition)
Conditions: arabinose induction (level): High; compound 0.1 mM; raw OD600 reference: median of DMSO wells […], cell-free background 0.041
Protocol: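 TESEC E. coli strains in which the native enzyme is deleted and replaced by arabinose-inducible Mtb Asd, DapB, CysH or TrpD, each grown in its selective medium. Strains were screened against the Prestwick library at 0.1 mM and 1% DMSO in 384-well format at low and high arabinose induction. Growth is read as OD600 after 10 h in triplicate.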

Row | Structure (SMILES) | growth
1 | CN1CCc2c(c3ccccc3n2Cc2ccccc2)C1 [Mebhydroline 1,5-naphtalenedisulfonate] | 0.187 ± 0.017
2 | C[C@@H](O[C@H]1OCCN(Cc2n[nH]c(=O)[nH]2)[C@H]1c1ccc(F)cc1)c1cc(C(F)(F)F)cc(C(F)(F)F)c1 [Aprepitant] | 0.128 ± 0.015
3 | COc1cccc(N(C)C(=S)Oc2ccc3c(c2)CCCC3)n1 [Liranaftate] | 0.196 ± 0.013
4 | Oc1c(Cl)cc(Cl)c(Cl)c1Cc1c(O)c(Cl)cc(Cl)c1Cl [Hexachlorophene] | 0.0536 ± 0.0015
5 | CC1(C)S[C@@H]2[C@H](NC(=O)[C@H](N)c3ccccc3)C(=O)N2[C@H]1C(=O)O [Ampicillin trihydrate] | 0.205 ± 0.013
6 | CCC(=O)O[C@]1(C(=O)SCF)[C@H](C)C[C@H]2[C@@H]3C[C@H](F)C4=CC(=O)C=C[C@]4(C)[C@@]3(F)[C@@H](O)C[C@@]21C [Fluticasone propionate] | 0.199 ± 0.015
7 | CCCC(=O)Nc1ccc(OCC(O)CNC(C)C)c(C(C)=O)c1 (configuration not stated) [Acebutolol hydrochloride] | 0.197 ± 0.025
8 | CC(C)(C)NC[C@H](O)COc1cccc2c1CCCC2=O [(-) -Levobunolol hydrochloride] | 0.203 ± 0.0036
9 | COC(=O)CCc1ccc(OCC(O)CNC(C)C)cc1 (configuration not stated) [Esmolol hydrochloride] | 0.195 ± 0.0058
10 | O=c1[nH]cnc2c1ncn2[C@H]1CC[C@@H](CO)O1 [Didanosine] | 0.18 ± 0.011
11 | C[C@@H]1CCC[C@H](C)N1NC(=O)c1ccc(Cl)c(S(N)(=O)=O)c1 [Clopamide] | 0.199 ± 0.01
12 | CCCc1nn(C)c2c(=O)[nH]c(-c3cc(S(=O)(=O)N4CCN(C)CC4)ccc3OCC)nc12 [Sildenafil] | 0.199 ± 0.01
13 | O=C1[C@H]2CCCC[C@H]2C(=O)N1CCCCN1CCN(c2nsc3ccccc23)CC1 [Perospirone] | 0.174 ± 0.013
14 | CN1CCCC(CC2c3ccccc3Sc3ccccc32)C1 (configuration not stated) [Metixene hydrochloride] | 0.135 ± 0.07
15 | C[C@H]1O[C@H](O[C@H]2[C@H](O)[C@@H](O)[C@@H](O[C@@H]([C@H](O)[C@@H](O)C=O)[C@H](O)CO)O[C@@H]2CO)[C@H](O)[C@@H](O)[C@@H]1N[C@H]1C=C(CO)[C@@H](O)[C@H](O)[C@H]1O [Acarbose] | 0.196 ± 0.018
16 | O=C(Oc1cccc2cccnc12)c1ccccc1 [Benzoxiquine] | 0.182 ± 0.018

Row | Structure (SMILES) | growth
17 | O=P(O)(O)C(O)(Cn1ccnc1)P(=O)(O)O [Zoledronic acid hydrate] | 0.193 ± 0.0053
18 | Clc1ccc(COC(Cn2ccnc2)c2ccc(Cl)cc2Cl)c(Cl)c1 (configuration not stated) [Miconazole] | 0.0949 ± 0.0049
19 | CC[N+](CC)(CC)CCC(O)(c1ccccc1)C1CCCCC1 (configuration not stated) [Tridihexethyl chloride] | 0.207 ± 0.026
20 | COc1ccc(-c2ccc3cc(C(=O)O)ccc3c2)cc1C12CC3CC(CC(C3)C1)C2 [Adapalene] | 0.193 ± 0.013
21 | CC1=Nc2ccc(Cl)cc2S(=O)(=O)N1 [Diazoxide] | 0.199 ± 0.0067
22 | COCCCOc1ccnc(C[S+]([O-])c2nc3ccccc3[nH]2)c1C (configuration not stated) [Rabeprazole Sodium salt] | 0.176 ± 0.021
23 | O=C(O)c1cc(/N=N/c2ccc(S(=O)(=O)Nc3ccccn3)cc2)ccc1O [Sulfasalazine] | 0.207 ± 0.018
24 | Cc1c(O)c(=O)n(-c2ccccc2)n1C [Antipyrine, 4-hydroxy] | 0.184 ± 0.01
25 | C[C@]12C[C@H](O)[C@H]3[C@@H](CCC4=CC(=O)CC[C@@]43C)[C@@H]1CC[C@@H]2C(=O)CO [Corticosterone] | 0.179 ± 0.017
26 | CC(CN(C)C)CN1c2ccccc2Sc2ccccc21 (configuration not stated) [Trimeprazine tartrate] | 0.192 ± 0.0094
27 | C[C@@H]1C[C@H]2[C@@H]3C[C@H](F)C4=CC(=O)C=C[C@]4(C)[C@@]3(F)[C@@H](O)C[C@]2(C)[C@@]1(O)C(=O)COC(=O)C(C)(C)C [Flumethasone pivalate] | 0.2 ± 0.0088
28 | COc1cc(C)c(/C=C/C(C)=C/C=C/C(C)=C/C(=O)O)c(C)c1C [Acitretin] | 0.153 ± 0.0019
29 | CC(=O)OCC1=C(C(=O)O)N2C(=O)[C@@H](NC(=O)Cc3cccs3)[C@H]2SC1 [Cephalothin sodium salt] | 0.206 ± 0.013
30 | CC(C)NCC(O)c1ccc(O)c(O)c1 (single isomer, unassigned; (+)) [(+)-Isoproterenol (+)-bitartrate salt] | 0.2017 ± 0.0019
31 | CCC1(c2ccccc2)C(=O)NCNC1=O [Primidone] | 0.208 ± 0.014
32 | CC(C)(C)C(=O)OCOC(=O)[C@@H]1N2C(=O)[C@@H](/N=C/N3CCCCCC3)[C@H]2SC1(C)C [Pivmecillinam hydrochloride] | 0.218 ± 0.022

From the supplement of paper PMC9262897, “Low-cost anti-mycobacterial drug discovery using engineered E. coli” (Nature Communications, 2022)
